# Reference: PMC7862700, “An all-to-all approach to the identification of sequence-specific readers for epigenetic DNA modifications on cytosine”
# Tests used:
# Test in all cases: DAPPL (digital affinity profiling via proximity ligation, sequencing); 10 mM Tris-HCl pH 7.5, 50 mM NaCl, 1 mM DTT, 4% glycerol, room temperature, 30 min; GST-TFs on glutathione beads, 16-mer random dsDNA library, 0.1% formaldehyde crosslink after washing; high values mean tight binding
# Details in all cases: protein: recombinant; tags: N-terminal GST; dsDNA, one strand shown
# GABPA = target: T1, GABPA (Homo sapiens, UniProt Q06546 1-454)
# T1 sequence: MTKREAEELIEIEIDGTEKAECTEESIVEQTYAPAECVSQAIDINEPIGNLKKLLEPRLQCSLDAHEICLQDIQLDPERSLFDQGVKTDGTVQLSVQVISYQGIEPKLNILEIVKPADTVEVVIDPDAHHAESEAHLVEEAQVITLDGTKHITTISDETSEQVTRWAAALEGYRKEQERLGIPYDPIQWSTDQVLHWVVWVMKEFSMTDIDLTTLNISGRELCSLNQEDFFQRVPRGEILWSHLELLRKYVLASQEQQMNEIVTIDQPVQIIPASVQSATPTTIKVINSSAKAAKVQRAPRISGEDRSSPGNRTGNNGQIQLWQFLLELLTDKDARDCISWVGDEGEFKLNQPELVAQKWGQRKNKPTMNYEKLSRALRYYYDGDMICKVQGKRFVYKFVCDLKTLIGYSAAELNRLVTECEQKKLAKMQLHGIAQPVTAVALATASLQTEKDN
# In short: (§1)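 GST fusions of human transcription factors were expressed in yeast and captured with glutathione beads. Once given DNA barcodes and pooled alongside a tag-only sample, they were incubated for 30 min at room temperature with 200 nmole of a random double-stranded 16-mer DNA library in Tris/NaCl/DTT/glycerol buffer, then washed, crosslinked (0.1% formaldehyde), proximity-ligated, PCR-amplified and sequenced on an Illumina NextSeq500. The binding signal of each hexamer is its read frequency for a factor divided by its frequency for the tag-only sample.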
# ERG = target: T2, ERG (Homo sapiens, UniProt P11308 1-479)
# T2 sequence: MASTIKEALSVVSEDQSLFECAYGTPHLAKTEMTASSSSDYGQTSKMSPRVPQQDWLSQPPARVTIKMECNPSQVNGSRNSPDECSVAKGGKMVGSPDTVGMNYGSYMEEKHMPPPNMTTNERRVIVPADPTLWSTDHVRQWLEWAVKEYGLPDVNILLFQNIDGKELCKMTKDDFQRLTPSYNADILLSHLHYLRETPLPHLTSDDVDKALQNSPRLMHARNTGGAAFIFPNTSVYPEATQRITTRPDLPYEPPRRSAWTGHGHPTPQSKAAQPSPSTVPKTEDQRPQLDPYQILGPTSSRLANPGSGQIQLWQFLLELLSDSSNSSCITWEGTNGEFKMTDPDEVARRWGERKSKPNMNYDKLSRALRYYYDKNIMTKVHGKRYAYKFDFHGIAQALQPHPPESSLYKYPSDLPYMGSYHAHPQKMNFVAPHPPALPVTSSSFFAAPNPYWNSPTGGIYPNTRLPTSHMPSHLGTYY
# In short: as §1
# ELF1 = ELF1 (Homo sapiens, UniProt P32519 1-619)
# In short: as §1
# EHF = target: T3, EHF (Homo sapiens, UniProt Q9NZC4 1-300)
# T3 sequence: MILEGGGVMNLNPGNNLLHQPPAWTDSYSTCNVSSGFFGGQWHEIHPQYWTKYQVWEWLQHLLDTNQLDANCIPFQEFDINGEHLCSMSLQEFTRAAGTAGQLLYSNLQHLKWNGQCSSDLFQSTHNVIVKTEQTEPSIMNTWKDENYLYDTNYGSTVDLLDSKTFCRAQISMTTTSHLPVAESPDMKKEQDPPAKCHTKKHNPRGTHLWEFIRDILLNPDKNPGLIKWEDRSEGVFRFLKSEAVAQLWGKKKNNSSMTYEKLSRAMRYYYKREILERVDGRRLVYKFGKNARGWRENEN
# In short: as §1
# SPIB = SPIB (Homo sapiens, UniProt Q01892 1-262)
# In short: as §1
# ELK3 = target: T4, ELK3 (Homo sapiens, UniProt P41970 1-407)
# T4 sequence: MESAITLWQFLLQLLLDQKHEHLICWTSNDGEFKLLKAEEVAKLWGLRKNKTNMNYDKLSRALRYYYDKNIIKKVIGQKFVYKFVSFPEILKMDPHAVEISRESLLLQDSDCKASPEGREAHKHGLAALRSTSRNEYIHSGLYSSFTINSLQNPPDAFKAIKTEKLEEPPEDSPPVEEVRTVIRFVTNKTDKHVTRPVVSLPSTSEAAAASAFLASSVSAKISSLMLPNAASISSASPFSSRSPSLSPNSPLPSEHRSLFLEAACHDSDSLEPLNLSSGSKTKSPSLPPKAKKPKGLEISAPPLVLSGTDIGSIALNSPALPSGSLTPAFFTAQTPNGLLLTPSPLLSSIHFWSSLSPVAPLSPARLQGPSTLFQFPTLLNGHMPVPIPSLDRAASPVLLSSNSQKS
# In short: as §1
# FEV = target: T5, FEV (Homo sapiens, UniProt Q99581 1-238)
# T5 sequence: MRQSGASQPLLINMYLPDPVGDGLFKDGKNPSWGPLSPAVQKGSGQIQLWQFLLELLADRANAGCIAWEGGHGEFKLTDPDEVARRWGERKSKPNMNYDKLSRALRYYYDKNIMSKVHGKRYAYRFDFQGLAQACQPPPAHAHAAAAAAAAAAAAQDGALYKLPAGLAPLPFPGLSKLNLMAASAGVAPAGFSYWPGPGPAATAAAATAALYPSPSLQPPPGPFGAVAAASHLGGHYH
# In short: as §1
# ETV5 = ETV5 (Homo sapiens, UniProt P41161 1-510)
# In short: as §1
# ELF4 = ELF4 (Homo sapiens, UniProt Q99607 1-663)
# In short: as §1
# ELF3 = target: T6, ELF3 (Homo sapiens, UniProt P78545 1-371)
# T6 sequence: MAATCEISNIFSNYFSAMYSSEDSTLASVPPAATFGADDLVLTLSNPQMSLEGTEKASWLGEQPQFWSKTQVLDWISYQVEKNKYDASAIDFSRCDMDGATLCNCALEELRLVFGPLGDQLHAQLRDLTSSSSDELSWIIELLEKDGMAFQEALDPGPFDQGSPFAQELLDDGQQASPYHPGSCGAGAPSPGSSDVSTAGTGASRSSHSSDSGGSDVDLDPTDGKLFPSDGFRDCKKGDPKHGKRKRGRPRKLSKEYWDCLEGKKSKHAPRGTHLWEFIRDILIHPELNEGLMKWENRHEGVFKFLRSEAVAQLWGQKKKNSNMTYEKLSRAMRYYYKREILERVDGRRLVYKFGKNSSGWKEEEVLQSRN
# In short: as §1
# ETV1 = ETV1 (Homo sapiens, UniProt P50549 1-477)
# In short: as §1
# ERF = target: T7, ERF (Homo sapiens, UniProt P50548 1-548)
# T7 sequence: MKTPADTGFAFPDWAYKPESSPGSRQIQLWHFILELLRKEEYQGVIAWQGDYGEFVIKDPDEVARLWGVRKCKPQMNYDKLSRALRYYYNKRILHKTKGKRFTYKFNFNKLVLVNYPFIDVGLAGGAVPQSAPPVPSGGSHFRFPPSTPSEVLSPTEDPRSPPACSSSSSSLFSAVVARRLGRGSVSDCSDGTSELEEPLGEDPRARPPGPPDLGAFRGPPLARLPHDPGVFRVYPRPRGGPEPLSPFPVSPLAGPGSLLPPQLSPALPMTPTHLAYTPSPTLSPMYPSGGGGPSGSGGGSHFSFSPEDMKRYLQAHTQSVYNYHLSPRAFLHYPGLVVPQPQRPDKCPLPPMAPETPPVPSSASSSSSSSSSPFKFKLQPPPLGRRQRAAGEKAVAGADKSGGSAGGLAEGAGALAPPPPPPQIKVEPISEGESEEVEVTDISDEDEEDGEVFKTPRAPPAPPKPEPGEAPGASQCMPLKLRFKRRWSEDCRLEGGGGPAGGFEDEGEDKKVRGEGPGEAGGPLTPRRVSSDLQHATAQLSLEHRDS
# In short: as §1
# ETV3L = target: T8, ETV3L (Homo sapiens, UniProt Q6ZN32 1-361)
# T8 sequence: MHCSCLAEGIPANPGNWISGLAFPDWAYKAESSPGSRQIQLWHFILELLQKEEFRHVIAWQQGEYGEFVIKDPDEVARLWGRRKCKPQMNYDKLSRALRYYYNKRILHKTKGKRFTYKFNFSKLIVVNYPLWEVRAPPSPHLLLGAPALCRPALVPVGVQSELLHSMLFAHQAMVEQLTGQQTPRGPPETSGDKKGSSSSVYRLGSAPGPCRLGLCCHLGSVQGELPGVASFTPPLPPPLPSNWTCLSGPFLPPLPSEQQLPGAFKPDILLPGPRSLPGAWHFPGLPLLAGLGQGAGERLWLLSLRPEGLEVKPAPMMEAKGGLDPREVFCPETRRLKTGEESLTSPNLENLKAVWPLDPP
# In short: as §1
# SPDEF = target: T9, SPDEF (Homo sapiens, UniProt O95238 1-335)
# T9 sequence: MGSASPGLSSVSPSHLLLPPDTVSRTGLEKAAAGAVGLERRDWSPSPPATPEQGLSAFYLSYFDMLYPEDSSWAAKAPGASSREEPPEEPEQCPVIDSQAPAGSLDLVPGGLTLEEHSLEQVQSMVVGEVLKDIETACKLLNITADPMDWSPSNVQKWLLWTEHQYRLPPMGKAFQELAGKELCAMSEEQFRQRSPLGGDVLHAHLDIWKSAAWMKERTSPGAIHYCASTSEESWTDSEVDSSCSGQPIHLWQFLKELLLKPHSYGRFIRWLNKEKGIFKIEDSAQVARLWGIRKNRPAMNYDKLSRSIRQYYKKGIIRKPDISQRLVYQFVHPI
# In short: as §1
# ETV7 = target: T10, ETV7 (Homo sapiens, UniProt Q9Y603 1-341)
# T10 sequence: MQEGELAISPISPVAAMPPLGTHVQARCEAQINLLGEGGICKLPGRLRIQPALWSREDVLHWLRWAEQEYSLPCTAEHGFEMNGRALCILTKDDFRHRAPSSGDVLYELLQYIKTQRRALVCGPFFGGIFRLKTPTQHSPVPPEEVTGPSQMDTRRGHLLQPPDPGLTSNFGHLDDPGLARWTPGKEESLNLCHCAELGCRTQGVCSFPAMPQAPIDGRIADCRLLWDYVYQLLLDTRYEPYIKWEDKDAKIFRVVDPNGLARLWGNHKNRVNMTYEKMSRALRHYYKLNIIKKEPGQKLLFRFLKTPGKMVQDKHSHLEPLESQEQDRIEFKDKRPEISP
# In short: as §1
# ETV3 = target: T11, ETV3 (Homo sapiens, UniProt P41162-2 1-143)
# T11 sequence: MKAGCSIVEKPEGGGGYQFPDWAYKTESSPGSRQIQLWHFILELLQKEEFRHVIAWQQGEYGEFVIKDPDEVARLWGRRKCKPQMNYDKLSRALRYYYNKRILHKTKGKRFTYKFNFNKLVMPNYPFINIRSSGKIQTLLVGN
# In short: as §1
# Chain of SPIB (Q01892 whole entry): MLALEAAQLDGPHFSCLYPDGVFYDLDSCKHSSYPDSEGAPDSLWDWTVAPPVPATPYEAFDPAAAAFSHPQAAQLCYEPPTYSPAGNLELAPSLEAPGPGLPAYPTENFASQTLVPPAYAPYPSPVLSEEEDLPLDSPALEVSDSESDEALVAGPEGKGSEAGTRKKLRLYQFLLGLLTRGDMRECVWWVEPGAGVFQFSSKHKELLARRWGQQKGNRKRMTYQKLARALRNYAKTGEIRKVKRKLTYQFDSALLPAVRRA
# Chain of ELF1 (P32519 whole entry): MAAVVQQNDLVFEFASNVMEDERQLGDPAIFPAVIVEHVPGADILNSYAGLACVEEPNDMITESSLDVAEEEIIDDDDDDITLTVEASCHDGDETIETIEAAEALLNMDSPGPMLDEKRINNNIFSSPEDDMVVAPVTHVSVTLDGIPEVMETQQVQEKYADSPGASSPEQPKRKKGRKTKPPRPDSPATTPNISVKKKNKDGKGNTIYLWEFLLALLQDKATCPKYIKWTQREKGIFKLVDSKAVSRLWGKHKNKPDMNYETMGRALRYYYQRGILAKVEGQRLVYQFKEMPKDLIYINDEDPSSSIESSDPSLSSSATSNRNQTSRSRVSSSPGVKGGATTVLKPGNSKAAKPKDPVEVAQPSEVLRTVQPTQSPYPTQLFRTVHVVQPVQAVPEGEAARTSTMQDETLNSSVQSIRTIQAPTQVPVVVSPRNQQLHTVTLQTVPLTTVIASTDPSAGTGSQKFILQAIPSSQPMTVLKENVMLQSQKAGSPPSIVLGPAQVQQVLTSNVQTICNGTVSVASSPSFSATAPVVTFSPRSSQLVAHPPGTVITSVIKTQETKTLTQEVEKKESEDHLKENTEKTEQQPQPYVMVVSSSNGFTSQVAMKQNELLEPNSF
# Chain of ETV1 (P50549 whole entry): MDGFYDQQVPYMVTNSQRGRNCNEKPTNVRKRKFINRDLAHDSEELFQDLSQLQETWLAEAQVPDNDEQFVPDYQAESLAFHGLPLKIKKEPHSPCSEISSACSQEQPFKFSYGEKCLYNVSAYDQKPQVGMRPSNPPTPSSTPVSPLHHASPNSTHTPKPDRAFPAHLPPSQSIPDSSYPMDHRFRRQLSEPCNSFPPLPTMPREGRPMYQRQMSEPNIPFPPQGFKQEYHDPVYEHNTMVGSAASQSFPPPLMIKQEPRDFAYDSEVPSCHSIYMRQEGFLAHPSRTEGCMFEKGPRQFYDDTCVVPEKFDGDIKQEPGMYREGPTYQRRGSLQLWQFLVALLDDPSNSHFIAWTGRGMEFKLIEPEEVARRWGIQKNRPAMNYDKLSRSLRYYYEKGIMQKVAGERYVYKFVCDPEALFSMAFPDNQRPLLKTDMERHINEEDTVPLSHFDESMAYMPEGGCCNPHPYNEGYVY
# Chain of ELF4 (Q99607 whole entry): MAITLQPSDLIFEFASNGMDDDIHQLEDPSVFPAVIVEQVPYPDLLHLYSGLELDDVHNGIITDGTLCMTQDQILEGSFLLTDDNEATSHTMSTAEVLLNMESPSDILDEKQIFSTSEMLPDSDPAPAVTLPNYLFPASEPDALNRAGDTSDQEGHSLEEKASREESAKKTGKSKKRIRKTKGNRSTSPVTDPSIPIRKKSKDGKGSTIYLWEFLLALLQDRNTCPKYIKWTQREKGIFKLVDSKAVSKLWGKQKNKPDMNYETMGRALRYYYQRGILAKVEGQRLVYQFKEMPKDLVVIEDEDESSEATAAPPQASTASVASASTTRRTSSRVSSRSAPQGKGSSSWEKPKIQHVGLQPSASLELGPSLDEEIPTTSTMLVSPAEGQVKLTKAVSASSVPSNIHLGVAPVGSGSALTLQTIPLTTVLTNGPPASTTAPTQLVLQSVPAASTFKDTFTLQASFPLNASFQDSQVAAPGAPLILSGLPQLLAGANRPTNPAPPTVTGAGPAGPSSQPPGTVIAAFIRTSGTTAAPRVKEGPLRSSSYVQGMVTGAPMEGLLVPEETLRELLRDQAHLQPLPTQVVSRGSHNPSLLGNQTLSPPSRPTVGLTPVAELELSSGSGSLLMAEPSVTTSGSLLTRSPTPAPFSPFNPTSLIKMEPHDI
# Chain of ETV5 (P41161 whole entry): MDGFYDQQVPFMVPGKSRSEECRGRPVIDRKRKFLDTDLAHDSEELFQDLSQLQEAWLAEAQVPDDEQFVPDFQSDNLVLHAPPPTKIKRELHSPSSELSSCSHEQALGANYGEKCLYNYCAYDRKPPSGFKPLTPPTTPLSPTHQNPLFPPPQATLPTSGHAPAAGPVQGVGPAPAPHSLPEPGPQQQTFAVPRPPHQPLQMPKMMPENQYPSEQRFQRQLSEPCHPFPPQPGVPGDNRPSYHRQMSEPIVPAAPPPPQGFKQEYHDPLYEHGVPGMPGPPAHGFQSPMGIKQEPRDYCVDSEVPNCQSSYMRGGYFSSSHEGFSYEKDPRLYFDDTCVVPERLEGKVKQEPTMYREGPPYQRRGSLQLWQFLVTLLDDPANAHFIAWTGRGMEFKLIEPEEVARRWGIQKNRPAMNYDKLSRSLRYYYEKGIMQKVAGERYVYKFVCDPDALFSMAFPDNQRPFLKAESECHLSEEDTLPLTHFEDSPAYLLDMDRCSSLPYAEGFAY
sequence,measurement,setting,value
ACTGGA,binding signal,GABPA,"1.12 fold enrichment (6-mer frequency, TF over GST control)"
same,binding signal,ERG,"1.08 fold enrichment (6-mer frequency, TF over GST control)"
same,binding signal,ELF1,"1.03 fold enrichment (6-mer frequency, TF over GST control)"
same,binding signal,EHF,"1.02 fold enrichment (6-mer frequency, TF over GST control)"
same,binding signal,SPIB,"1.03 fold enrichment (6-mer frequency, TF over GST control)"
same,binding signal,ELK3,"1.01 fold enrichment (6-mer frequency, TF over GST control)"
same,binding signal,FEV,"1 fold enrichment (6-mer frequency, TF over GST control)"
same,binding signal,ETV5,"1.09 fold enrichment (6-mer frequency, TF over GST control)"
same,binding signal,ELF4,"1.1 fold enrichment (6-mer frequency, TF over GST control)"
same,binding signal,ELF3,"1.1 fold enrichment (6-mer frequency, TF over GST control)"
same,binding signal,ETV1,"1.06 fold enrichment (6-mer frequency, TF over GST control)"
same,binding signal,ERF,"1.03 fold enrichment (6-mer frequency, TF over GST control)"
same,binding signal,ETV3L,"1.02 fold enrichment (6-mer frequency, TF over GST control)"
same,binding signal,SPDEF,"1.02 fold enrichment (6-mer frequency, TF over GST control)"
same,binding signal,ETV7,"1.01 fold enrichment (6-mer frequency, TF over GST control)"
same,binding signal,ETV3,"1.05 fold enrichment (6-mer frequency, TF over GST control)"
